# From PubChem BioAssay (EPA / NIEHS)
# The source made the active and inactive calls. Rule for the calls: active = hit-call score of the fitted dose curve at least 0.9, where 1 is the maximum; inactive = score below 0.9.
# How the values were obtained:
# Conditions in all cases: mRNA level, 48 h; actives raise or lower the signal
# [1] = read-out: growth arrest and DNA damage 45 (GADD45A), GADD45A (gene 1647); test: LTEA_HepaRG_GADD45A: Life Technologies and Expression Analysis (LTEA) Assay for growth arrest and DNA damage 45 (GADD45A) using HepaRG (AID 2283458)
# How it was run: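 Differentiated HepaRG cells exposed 48 h in serum-free induction medium to 8 concentrations, top 100 uM in half-log steps, 0.5% DMSO. GADD45A mRNA quantified by qRT-PCR, normalized to ACTB, GAPDH and POLR2A; bidirectional fit versus DMSO.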
# [2] = read-out: Forkhead box O3 (FOXO3), FOXO3 (gene 2309); test: LTEA_HepaRG_FOXO3: Life Technologies and Expression Analysis (LTEA) Assay for Forkhead box O3 (FOXO3) using HepaRG (AID 2283459)
# How it was run: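 Differentiated human HepaRG cells in serum-free induction medium were exposed in duplicate for 48 h to eight half-log concentrations up to 100 uM in 0.5% DMSO. FOXO3 mRNA was quantified by qRT-PCR, normalized to ACTB, GAPDH and POLR2A, with bidirectional fitting versus DMSO.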
# [3] = read-out: ABC Transporter (ABCB1), ABCB1 (gene 5243); test: LTEA_HepaRG_ABCB1: Life Technologies and Expression Analysis (LTEA) Assay for ABC Transporter (ABCB1) using HepaRG (AID 2283460)
# How it was run: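 Differentiated human HepaRG cells, plated 48 h then switched to serum-free induction medium, were exposed in duplicate to eight half-log concentrations up to 100 uM in 0.5% DMSO for 48 h. ABCB1 mRNA was measured by TaqMan qRT-PCR, normalized to ACTB/GAPDH/POLR2A.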
# [4] = read-out: growth arrest and DNA damage 45 (GADD45B), GADD45B (gene 4616); test: LTEA_HepaRG_GADD45B: Life Technologies and Expression Analysis (LTEA) Assay for growth arrest and DNA damage 45 (GADD45B) using HepaRG (AID 2283461)
# How it was run: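 Values are bidirectional concentration-response fits against 0.5% DMSO controls. Underlying data: qRT-PCR mRNA levels in human HepaRG liver cells treated 48 h in serum-free induction medium, eight concentrations topping at 100 uM.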
# [5] = read-out: ABC Transporter (ABCC3), ABCC3 (gene 8714); test: LTEA_HepaRG_ABCC3: Life Technologies and Expression Analysis (LTEA) Assay for ABC Transporter (ABCC3) using HepaRG (AID 2283462)
# How it was run: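 Differentiated HepaRG liver cells receive test chemicals at eight concentrations (max 100 uM) for 48 h. Expression of ABCC3 is quantified by qRT-PCR against ACTB, GAPDH and POLR2A, and activity is fitted in both directions against the DMSO control.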
# [6] = read-out: ABC Transporter (ABCB11), ABCB11 (gene 8647); test: LTEA_HepaRG_ABCB11: Life Technologies and Expression Analysis (LTEA) Assay for ABC Transporter (ABCB11) using HepaRG (AID 2283463)
# How it was run: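 Differentiated human HepaRG cells were exposed for 48 h in serum-free induction medium to eight half-log concentrations up to 100 uM in 0.5% DMSO. ABCB11 mRNA was quantified by qRT-PCR, normalized to ACTB, GAPDH and POLR2A, and fitted bidirectionally versus DMSO.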
# [7] = read-out: ABC Transporter (ABCC2), ABCC2 (gene 1244); test: LTEA_HepaRG_ABCC2: Life Technologies and Expression Analysis (LTEA) Assay for ABC Transporter (ABCC2) using HepaRG (AID 2283464)
# How it was run: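 Gene expression of ABCC2 was determined by qRT-PCR in HepaRG cells exposed 48 h to chemicals (highest 100 uM, half-log dilutions). Activity was fitted in both directions relative to 0.5% DMSO vehicle.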
# [8] = read-out: Broad substrate specificity ATP-binding cassette transporter ABCG2 (Homo sapiens) (UniProt Q9UNQ0); test: LTEA_HepaRG_ABCG2: Life Technologies and Expression Analysis (LTEA) Assay for ABC Transporter (ABCG2) using HepaRG (AID 2283465)
# How it was run: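 Differentiated HepaRG cells in serum-free induction medium were exposed for 48 h, in duplicate, to eight half-log concentrations up to 100 uM in 0.5% DMSO. ABCG2 mRNA was measured by TaqMan qRT-PCR, normalized to ACTB, GAPDH and POLR2A, and fitted bidirectionally versus DMSO.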
# [9] = read-out: ATP-citrate lyase (ACLY), ACLY (gene 47); test: LTEA_HepaRG_ACLY: Life Technologies and Expression Analysis (LTEA) Assay for ATP-citrate lyase (ACLY) using HepaRG (AID 2283466)
# How it was run: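 Differentiated human HepaRG cells in serum-free induction medium exposed 48 h, in duplicate, to eight half-log concentrations from 100 uM top in 0.5% DMSO; ACLY mRNA measured by qRT-PCR, normalized to ACTB, GAPDH, POLR2A, fitted bidirectionally versus DMSO.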
# [10] = read-out: Peroxisomal acyl-coenzyme A oxidase 1 (ACOX1) gene, ACOX1 (gene 51); test: LTEA_HepaRG_ACOX1: Life Technologies and Expression Analysis (LTEA) Assay for Peroxisomal acyl-coenzyme A oxidase 1 (ACOX1) gene using HepaRG (AID 2283467)
# How it was run: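 Differentiated human HepaRG cells were exposed in duplicate for 48 h in serum-free induction medium to eight half-log concentrations up to 100 uM in 0.5% DMSO. ACOX1 mRNA was then quantified by TaqMan qRT-PCR, normalized to ACTB, GAPDH and POLR2A.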
# [11] = read-out: Bcl-2 (BAD) gene, BAD (gene 572); test: LTEA_HepaRG_BAD: Life Technologies and Expression Analysis (LTEA) Assay for Bcl-2 (BAD) gene using HepaRG (AID 2283469)
# How it was run: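 Differentiated human HepaRG cells in serum-free induction medium were exposed in duplicate for 48 h to eight concentrations (top 100 uM, half-log steps, 0.5% DMSO). BAD mRNA was quantified by qRT-PCR normalised to ACTB, GAPDH and POLR2A, with bidirectional fitting versus DMSO.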
# [12] = read-out: Bcl-2 (BAX) gene, BAX (gene 581); test: LTEA_HepaRG_BAX: Life Technologies and Expression Analysis (LTEA) Assay for Bcl-2 (BAX) gene using HepaRG (AID 2283470)
# How it was run: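 Differentiated HepaRG cells exposed 48 h in serum-free induction medium, eight half-log concentrations from 100 uM, in duplicate, 0.5% DMSO vehicle. BAX mRNA by TaqMan qRT-PCR, normalised to ACTB, GAPDH and POLR2A.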
# [13] = read-out: adenosine kinase (ADK) gene, ADK (gene 132); test: LTEA_HepaRG_ADK: Life Technologies and Expression Analysis (LTEA) Assay for adenosine kinase (ADK) gene using HepaRG (AID 2283471)
# How it was run: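 HepaRG (human liver), 48 h chemical exposure, 8-pt half-log series, top 100 uM, 0.5% DMSO vehicle. Readout: ADK mRNA by qRT-PCR vs housekeeping genes; bidirectional curve fit relative to DMSO baseline.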
# [14] = read-out: Alpha-fetoprotein (AFP) gene, AFP (gene 174); test: LTEA_HepaRG_AFP: Life Technologies and Expression Analysis (LTEA) Assay for Alpha-fetoprotein (AFP) gene using HepaRG (AID 2283472)
# How it was run: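 Differentiated human HepaRG cells exposed 48 h in serum-free induction medium, 8-point half-log series from 100 uM in 0.5% DMSO, duplicate. AFP mRNA by qRT-PCR, normalized to ACTB, GAPDH, POLR2A; bidirectional fit vs DMSO.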
# [15] = read-out: BCL2L11 (gene 10018); test: LTEA_HepaRG_BCL2L11: Life Technologies and Expression Analysis (LTEA) Assay for Bcl-2 (BCL2L11) gene using HepaRG (AID 2283473)
# How it was run: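 Cells were plated, cultured 48 h, switched to serum-free induction medium, then dosed in duplicate for 48 h at eight half-log concentrations up to 100 uM. Lysates underwent RNA isolation and TaqMan qRT-PCR; gain or loss versus DMSO was fitted.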
# [16] = read-out: Apolipoprotein A-V (APOA5) gene, APOA5 (gene 116519); test: LTEA_HepaRG_APOA5: Life Technologies and Expression Analysis (LTEA) Assay for Apolipoprotein A-V (APOA5) gene using HepaRG (AID 2283474)
# How it was run: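 Human liver HepaRG cells are treated 48 h with test chemicals (100 uM top, half-log dilutions, 0.5% DMSO). APOA5 mRNA induction or loss is measured by qRT-PCR relative to vehicle.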
# [17] = read-out: Bcl-2 (BID) gene, BID (gene 637); test: LTEA_HepaRG_BID: Life Technologies and Expression Analysis (LTEA) Assay for Bcl-2 (BID) gene using HepaRG (AID 2283476)
# How it was run: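 Gene expression by qRT-PCR in HepaRG cells after 48 h exposure, duplicate wells, eight half-log concentrations topping at 100 uM in 0.5% DMSO. Normalized to ACTB, GAPDH, POLR2A; bidirectional fitting relative to DMSO.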
# [18] = read-out: Caspase-3 (Homo sapiens) (UniProt P42574); test: LTEA_HepaRG_CASP3: Life Technologies and Expression Analysis (LTEA) Assay for cysteine-aspartic acid protease (CASP3) using HepaRG (AID 2283477)
# How it was run: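 In HepaRG liver cells dosed for 48 h at up to 100 uM (eight-point, duplicate), CASP3 expression changes are scored by qRT-PCR. Activity is fitted in both directions with 0.5% DMSO as baseline.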
# [19] = read-out: Alkaline Phosphatase, Placental (ALPP) gene, ALPP (gene 250); test: LTEA_HepaRG_ALPP: Life Technologies and Expression Analysis (LTEA) Assay for Alkaline Phosphatase, Placental (ALPP) gene using HepaRG (AID 2283468)
# How it was run: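 Expression of ALPP was quantified by qRT-PCR against three housekeeping genes in human HepaRG cultures treated for 48 h with an eight-point concentration series up to 100 uM. Activity in either direction was fitted relative to 0.5% DMSO.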
# [20] = read-out: Apoptosis regulator Bcl-2 (Homo sapiens) (UniProt P10415); test: LTEA_HepaRG_BCL2: Life Technologies and Expression Analysis (LTEA) Assay for Bcl-2 gene using HepaRG (AID 2283475)
# How it was run: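 Differentiated human HepaRG cells in serum-free induction medium exposed 48 h, in duplicate, to 8-point half-log series from 100 uM in 0.5% DMSO. BCL2 mRNA by qRT-PCR (TaqMan/Fluidigm), normalized to ACTB, GAPDH, POLR2A; bidirectional fit against DMSO.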
# Apoptosis regulator Bcl-2 (Homo sapiens), sequence (P10415 whole entry, looked up): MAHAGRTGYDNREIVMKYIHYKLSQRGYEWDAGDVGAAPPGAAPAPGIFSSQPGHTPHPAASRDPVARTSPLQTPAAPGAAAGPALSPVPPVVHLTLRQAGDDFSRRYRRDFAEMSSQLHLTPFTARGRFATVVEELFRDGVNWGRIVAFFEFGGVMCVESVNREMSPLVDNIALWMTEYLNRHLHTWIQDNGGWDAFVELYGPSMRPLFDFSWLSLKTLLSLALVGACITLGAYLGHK
# Caspase-3 (Homo sapiens), sequence (P42574 whole entry, looked up): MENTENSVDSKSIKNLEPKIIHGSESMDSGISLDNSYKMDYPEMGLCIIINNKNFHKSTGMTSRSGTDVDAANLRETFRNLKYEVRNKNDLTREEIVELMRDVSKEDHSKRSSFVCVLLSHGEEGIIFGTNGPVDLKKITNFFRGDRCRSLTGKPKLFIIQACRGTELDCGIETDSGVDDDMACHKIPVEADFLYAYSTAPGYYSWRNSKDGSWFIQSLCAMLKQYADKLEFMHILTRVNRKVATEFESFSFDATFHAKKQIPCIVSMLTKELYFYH
# Broad substrate specificity ATP-binding cassette transporter ABCG2 (Homo sapiens), sequence (Q9UNQ0 whole entry, looked up): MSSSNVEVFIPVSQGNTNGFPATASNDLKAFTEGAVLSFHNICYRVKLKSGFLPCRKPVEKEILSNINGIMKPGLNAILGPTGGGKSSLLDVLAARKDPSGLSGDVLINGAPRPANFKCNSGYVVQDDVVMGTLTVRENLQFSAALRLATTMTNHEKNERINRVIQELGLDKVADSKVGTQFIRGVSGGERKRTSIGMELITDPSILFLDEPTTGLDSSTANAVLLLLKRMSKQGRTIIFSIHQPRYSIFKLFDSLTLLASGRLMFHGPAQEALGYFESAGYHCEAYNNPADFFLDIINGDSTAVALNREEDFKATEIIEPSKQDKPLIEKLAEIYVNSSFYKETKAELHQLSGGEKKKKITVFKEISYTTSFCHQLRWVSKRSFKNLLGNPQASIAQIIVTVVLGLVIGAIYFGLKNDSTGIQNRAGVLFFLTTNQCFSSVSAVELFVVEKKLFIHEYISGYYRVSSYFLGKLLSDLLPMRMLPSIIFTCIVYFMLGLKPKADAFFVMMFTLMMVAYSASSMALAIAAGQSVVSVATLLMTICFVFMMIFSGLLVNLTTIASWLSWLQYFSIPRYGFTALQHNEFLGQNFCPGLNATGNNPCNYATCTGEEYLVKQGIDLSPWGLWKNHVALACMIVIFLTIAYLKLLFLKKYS
structure (smiles),measurement,setting,value
S=c1[nH]c2ccccc2s1,outcome,[1],inactive
same,outcome,[2],inactive
same,outcome,[3],inactive
same,outcome,[4],inactive
same,outcome,[5],inactive
same,outcome,[6],inactive
same,outcome,[7],inactive
same,outcome,[8],inactive
same,outcome,[9],inactive
same,outcome,[10],inactive
same,outcome,[11],inactive
same,outcome,[12],inactive
same,outcome,[13],inactive
same,outcome,[14],inactive
same,outcome,[15],inactive
same,outcome,[16],inactive
same,outcome,[17],inactive
same,outcome,[18],inactive
CCCCCCC(C=O)=Cc1ccccc1,outcome,[1],inactive
same,outcome,[2],inactive
same,outcome,[3],inactive
same,outcome,[4],inactive
same,outcome,[5],inactive
same,outcome,[6],inactive
same,outcome,[7],inactive
same,outcome,[8],inactive
same,outcome,[9],inactive
same,outcome,[10],inactive
same,outcome,[19],inactive
same,outcome,[11],inactive
same,outcome,[13],inactive
same,outcome,[14],inactive
same,outcome,[15],inactive
same,outcome,[16],inactive
same,outcome,[17],inactive
same,outcome,[18],inactive
N[C@@H](Cc1c[nH]c2ccccc12)C(=O)O,outcome,[1],inactive
same,outcome,[2],inactive
same,outcome,[3],inactive
same,outcome,[4],inactive
same,outcome,[5],inactive
same,outcome,[6],inactive
same,outcome,[7],inactive
same,outcome,[8],inactive
same,outcome,[9],inactive
same,outcome,[10],inactive
same,outcome,[11],inactive
same,outcome,[12],inactive
same,outcome,[13],inactive
same,outcome,[14],inactive
same,outcome,[15],inactive
same,outcome,[20],inactive
same,outcome,[17],inactive
same,outcome,[18],inactive
Cc1cc(Cc2ccc(N)c(C)c2)ccc1N,outcome,[1],inactive
same,outcome,[2],inactive
same,AC50,[3],33.6 µM (active)
same,outcome,[4],inactive
same,outcome,[5],inactive
same,outcome,[6],inactive
same,AC50,[7],50 µM (active)
same,outcome,[8],inactive
same,outcome,[9],inactive
same,outcome,[10],inactive
same,outcome,[19],inactive
same,outcome,[11],inactive
same,outcome,[13],inactive
same,outcome,[14],inactive
same,outcome,[15],inactive
same,outcome,[17],inactive
same,outcome,[18],inactive
CCCCCCCCCC[N+](C)(C)[O-],outcome,[1],inactive
same,outcome,[2],inactive
same,outcome,[3],inactive
same,outcome,[4],inactive
same,outcome,[5],inactive
same,outcome,[6],inactive
same,outcome,[7],inactive
same,outcome,[8],inactive
same,outcome,[9],inactive
same,outcome,[10],inactive
same,outcome,[19],inactive
same,outcome,[11],inactive
same,outcome,[13],inactive
same,outcome,[14],inactive
same,outcome,[15],inactive
same,outcome,[16],inactive
same,outcome,[20],inactive
same,outcome,[17],inactive
same,outcome,[18],inactive
O=C(Oc1ccccc1)c1cccc(C(=O)Oc2ccccc2)c1,outcome,[1],inactive
same,outcome,[2],inactive
same,outcome,[3],inactive
same,outcome,[4],inactive
same,outcome,[5],inactive
same,outcome,[6],inactive
same,outcome,[7],inactive
same,outcome,[8],inactive
same,outcome,[9],inactive
same,outcome,[10],inactive
same,outcome,[11],inactive
same,outcome,[12],inactive
same,outcome,[13],inactive
same,outcome,[14],inactive
same,outcome,[15],inactive
same,outcome,[17],inactive
same,outcome,[18],inactive
CCCCCCCC(=O)OC,outcome,[1],inactive
same,outcome,[2],inactive
same,outcome,[3],inactive
same,outcome,[4],inactive
same,outcome,[5],inactive
same,outcome,[6],inactive
same,outcome,[7],inactive
same,outcome,[8],inactive
same,outcome,[9],inactive
same,outcome,[10],inactive
same,outcome,[11],inactive
same,outcome,[13],inactive
same,outcome,[14],inactive
same,outcome,[15],inactive
same,outcome,[20],inactive
same,outcome,[17],inactive
same,outcome,[18],inactive
